Experimental findings from the supplement of paper PMC13380429 are described below.

The subject of assay [1] is Vero E6 infected with SARS-CoV-2. Briefly: morphology score (similarity to uninfected cells); higher = more like uninfected cells. The conditions noted are these: 24 h.
Assay [2] shares this test system. Briefly: SARS-CoV-2 infection rate relative to infected DMSO; higher = more infection, active = 60 or less. The conditions noted are these: 24 h.

For `Cn1c(=O)n(-c2ccc(C(C)(C)C#N)cc2)c2c3cc(-c4cnc5ccccc5c4)ccc3ncc21` (10 µM), the morphology score in assay [1] was determined as 0.0712. In assay [2], the SARS-CoV-2 infection rate was 98% (inactive).

`C[C@H](Cc1ccc(OCC(=O)O)cc1)NC[C@H](O)c1cccc(Cl)c1` (10 µM) had a morphology score in assay [1] of -0.0663. In addition, the SARS-CoV-2 infection rate in assay [2] is 107% (inactive).

Consider `C[C@H](N)Cn1ccc2cc(F)c(Cl)cc21` (10 µM), for which, in assay [1], the morphology score was 0.45. In addition, the SARS-CoV-2 infection rate in assay [2] is 90.5% (inactive).

Take `CCCn1c(=O)c2[nH]c(C3CCCC3)nc2n(CCC)c1=O` (10 µM): in assay [1], the morphology score was found to be 0.0194. In addition, the SARS-CoV-2 infection rate in assay [2] was 105% (inactive).

In turn, `O=C(Nc1ccc(F)cc1)N1CCc2ccccc2[C@@H]1c1ccc(C(F)(F)F)cc1` (10 µM) showed a morphology score in assay [1] of 0.195. Besides, the SARS-CoV-2 infection rate in assay [2] is 87% (inactive).

Compound `CCOC(=O)[C@H](CCc1ccccc1)N[C@@H](C)C(=O)N1Cc2cc(OC)c(OC)cc2C[C@H]1C(=O)O` [moexipril] (10 µM) displayed a morphology score in assay [1] of 0.183. Moreover, the SARS-CoV-2 infection rate in assay [2] is 90% (inactive).

In turn, `CC/C(=C(/c1ccc(/C=C/C(=O)O)cc1)c1ccc2[nH]ncc2c1)c1ccc(F)cc1Cl` (10 µM) showed a morphology score in assay [1] of 0.0792. In addition, the SARS-CoV-2 infection rate in assay [2] is 103% (inactive).

In turn, `O=c1n(CCCN2CCN(c3cccc(Cl)c3)CC2)nc2ccccn12` [trazodone] (10 µM) came in with a morphology score in assay [1] of -0.132. The SARS-CoV-2 infection rate in assay [2] is 116% (inactive).

With `CC/C(=C(\c1ccccc1)c1ccc(OCCN(C)C)cc1)c1ccccc1` [tamoxifen] (0.833333 µM), the morphology score in assay [1] turned out to be 0.135. For the same compound, in assay [2], the SARS-CoV-2 infection rate was 95.5% (inactive).

In assay [1], `O=C(NCCO)c1cccc(-c2cc(Nc3ccc(OC(F)(F)F)cc3)ncn2)c1` (10 µM) registered a morphology score of -0.0129. Also, the SARS-CoV-2 infection rate in assay [2] was 98.5% (inactive).

On to `CC[C@H](C)[C@@H]1NC(=O)[C@H](Cc2ccc(O)cc2)NC(=O)[C@@H](N)CSSC[C@@H](C(=O)N2CCC[C@H]2C(=O)N[C@@H](CC(C)C)C(=O)NCC(N)=O)NC(=O)[C@H](CC(N)=O)NC(=O)[C@H](CCC(N)=O)NC1=O` [oxytocin] (10 µM), for which, in assay [1], the morphology score is -0.0591. Also, the SARS-CoV-2 infection rate in assay [2] is 110% (inactive).

With `C[C@@H](O)[C@H](N)C(=O)N1CCC[C@H]1C(=O)N1CCC[C@H]1C(=O)N[C@H](C(N)=O)[C@@H](C)O` [rapastinel] (10 µM), the morphology score in assay [1] is -0.00969. In assay [2], the SARS-CoV-2 infection rate is 94% (inactive).

In turn, `COC1=CC(=O)C[C@@H](C)[C@]12Oc1c(Cl)c(OC)cc(OC)c1C2=O` [griseofulvin] (10 µM) registered a morphology score in assay [1] of 0.0707. For the same compound, in assay [2], the SARS-CoV-2 infection rate was 104% (inactive).

In turn, `N#CSc1cc(SC#N)c(N)nc1N` (0.833333 µM) gave a morphology score in assay [1] of 0.125. Also, the SARS-CoV-2 infection rate in assay [2] was 98.5% (inactive).

As for `C[C@@H](NC(=O)c1ncnc(N)c1Cl)c1ncc(C(=O)Nc2cc(C(F)(F)F)c(Cl)cn2)s1` (10 µM), the morphology score in assay [1] is -0.0506. Also, the SARS-CoV-2 infection rate in assay [2] is 108% (inactive).

On to `C[C@@H]1CC[C@@]2(OC1)O[C@H]1C[C@H]3[C@@H]4CC=C5C[C@@H](O[C@@H]6O[C@H](CO)[C@@H](O[C@@H]7O[C@@H](C)[C@H](O)[C@@H](O)[C@H]7O)[C@H](O)[C@H]6O[C@@H]6O[C@@H](C)[C@H](O)[C@@H](O)[C@H]6O)CC[C@]5(C)[C@H]4CC[C@]3(C)[C@H]1[C@@H]2C` [dioscin] (10 µM), for which the morphology score in assay [1] turned out to be 0.0193. Further, in assay [2], the SARS-CoV-2 infection rate is 101% (inactive).

Compound `COc1cc(O)c(C(=O)c2ccccc2)cc1S(=O)(=O)O` [sulisobenzone] (10 µM) showed a morphology score in assay [1] of -0.0207. Also, the SARS-CoV-2 infection rate in assay [2] was 109% (inactive).

For the compound `O=C1c2cccc(O)c2C(=O)c2c(O)cc(CO)cc21` [aloe-emodin] (10 µM), the morphology score in assay [1] amounted to 0.29. In addition, the SARS-CoV-2 infection rate in assay [2] is 101% (inactive).

In the case of `O=c1oc2ccccc2c(O)c1Cc1c(O)c2ccccc2oc1=O` [dicoumarol] (10 µM), in assay [1], the morphology score stood at 0.0403. In assay [2], the SARS-CoV-2 infection rate was 108% (inactive).

For `Clc1ccc(COC(Cn2ccnc2)c2ccc(Cl)cc2Cl)c(Cl)c1` (configuration not stated) [miconazole] (10 µM), the morphology score in assay [1] is -0.274. For the same compound, the SARS-CoV-2 infection rate in assay [2] was 118% (inactive).

The compound `C[C@H]1NCc2cc(-c3ccc4c(=O)c(C(=O)O)cn(C5CC5)c4c3OC(F)F)ccc21` [garenoxacin] (10 µM) registered a morphology score in assay [1] of 0.0451. Besides, the SARS-CoV-2 infection rate in assay [2] is 102% (inactive).

Compound `CCN(C(C)=O)c1cccc(-c2ccnc3c(C#N)cnn23)c1` (10 µM) yielded a morphology score in assay [1] of 0.0588. Moreover, in assay [2], the SARS-CoV-2 infection rate is 98.5% (inactive).

For the compound `COc1ccccc1OC(=O)C(C)c1ccc(CC(C)C)cc1` (configuration not stated) [metoxibutropate] (10 µM), the morphology score in assay [1] is 0.217. The SARS-CoV-2 infection rate in assay [2] was 101% (inactive).

As for `CN1C[C@@H](NS(=O)(=O)N(C)C)C[C@@H]2c3cccc4c3c(cn4C)C[C@H]21` [mesulergine] (10 µM), in assay [1], the morphology score stood at 0.205. In addition, the SARS-CoV-2 infection rate in assay [2] was 93.5% (inactive).

In assay [1], `O=C(O)[C@H](Cc1c[nH]c2ccccc12)N1C(=O)c2ccccc2C1=O` (10 µM) showed a morphology score of -0.0791. Also, the SARS-CoV-2 infection rate in assay [2] is 115% (inactive).

In the case of `Cc1ccc2c(=O)c3cccc(CC(=O)O)c3oc2c1C` (10 µM), the morphology score in assay [1] is -0.0879. In addition, in assay [2], the SARS-CoV-2 infection rate is 114% (inactive).
